# Assay results from PubChem BioAssay (NCATS).
# Records with an inconclusive call do not appear. Values without a mark were called inactive. Calls of active or inactive are those of the source. Calls follow the shape of the dose curve; as a rule, active = well fitted curve in the direction sought with a large enough effect; inconclusive = small, poorly fitted or top-dose-only effect, or another doubt; inactive = no such curve, though single readings can be large; an effect the other way counts as inactive or inconclusive.
# Columns and labels:
# UISO = assay: qHTS assay to identify novel small-molecules to repurpose for Merkel cell carcinoma treatment (AID 1296009); conditions: MCC and control cell lines, CellTiter-Glo viability, 72 h; series mostly up to 46 µM; also: nearly all actives have a fitted effect of over 60% in size; also: potency is read from the fitted curve at half-maximal effect
# Summary of the method: (§1)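 CellTiter-Glo luminescence after 72 hr compound exposure at 37 degree celsius gave cell viability. Libraries NPC and MIPE were run as 8- and 11-point dose responses; RLUs normalized to DMSO (negative) and no-cell (cytotoxicity) controls.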
# WaGa = assay: as above; conditions: MCC and control cell lines, CellTiter-Glo viability, 72 h; series mostly up to 46 µM
# Summary of the method: as §1
# Es-2 = assay: Primary qHTS to identify gynecologic anti-cancer compounds using libraries of approved drugs and bioactive compounds (AID 1345084); conditions: Gynecologic cancer cell panel viability, ATPlite luminescence, 48 h; series mostly up to 57.5 µM; also: nearly all actives have a fitted effect of over 55% in size; also: potency is read from the fitted curve at half-maximal effect
# Summary of the method: (§2)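 Luminescence from the ATPlite ATP-monitoring reagent indicates viable cell number; lower signal means cytotoxicity. Cells received compound 16 h after seeding and were exposed for 48 h across five concentrations.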
# JEG-3 = assay: as above; conditions: Gynecologic cancer cell panel viability, ATPlite luminescence, 48 h; series mostly up to 57.5 µM
# Summary of the method: as §2
# PA-1 = assay: as above; conditions: Gynecologic cancer cell panel viability, ATPlite luminescence, 48 h; series mostly up to 57.5 µM
# Summary of the method: as §2
# CAOV3 = assay: as above; conditions: Gynecologic cancer cell panel viability, ATPlite luminescence, 48 h; series mostly up to 57.5 µM
# Summary of the method: as §2
# CASKI = assay: as above; conditions: Gynecologic cancer cell panel viability, ATPlite luminescence, 48 h; series mostly up to 57.5 µM
# Summary of the method: as §2
# Hek293T = assay: as above; conditions: Gynecologic cancer cell panel viability, ATPlite luminescence, 48 h, control line for the selectivity index; series mostly up to 57.5 µM
# Summary of the method: as §2
# OV90 = assay: as above; conditions: Gynecologic cancer cell panel viability, ATPlite luminescence, 48 h; series mostly up to 57.5 µM
# Summary of the method: as §2
# Tov-21-G = assay: as above; conditions: Gynecologic cancer cell panel viability, ATPlite luminescence, 48 h; series mostly up to 57.5 µM
# Summary of the method: as §2
# [1] = qHTS assay to identify inhibitors of the type 1 interferon - major histocompatibility complex class I in skeletal muscle: Counter screen cell viability and HiBit confirmation (AID 1347412); conditions: iHSKM muscle cells + IFN-b, HiBiT or CellTiter-Glo, 24 h; for activity change, negative = inhibition: at 45.9 µM (top of the series); also: potency is read from the fitted curve at half-maximal effect; as to all read-outs here: nearly all actives have a fitted effect of over 60% in size
# Summary of the method: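 CRISPR HLA-B*08:01-HiBit immortalized human myoblasts (C25cl48) stimulated with 4 ng/ml IFN-beta and compounds (12-point 1:3, top 46 uM final) for 24 h at 37 C. Duplicate plates read by HiBit lytic luminescence or CellTiter Glo ATP.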
# C33A = assay: Primary qHTS to identify gynecologic anti-cancer compounds using libraries of approved drugs and bioactive compounds (AID 1345084); conditions: Gynecologic cancer cell panel viability, ATPlite luminescence, 48 h; series mostly up to 57.5 µM; also: nearly all actives have a fitted effect of over 55% in size; also: potency is read from the fitted curve at half-maximal effect
# Summary of the method: as §2
# HeLa = assay: as above; conditions: Gynecologic cancer cell panel viability, ATPlite luminescence, 48 h; series mostly up to 57.5 µM
# Summary of the method: as §2
# SKOV3 = assay: as above; conditions: Gynecologic cancer cell panel viability, ATPlite luminescence, 48 h; series mostly up to 57.5 µM
# Summary of the method: as §2
# Tov112D = assay: as above; conditions: Gynecologic cancer cell panel viability, ATPlite luminescence, 48 h; series mostly up to 57.5 µM
# Summary of the method: as §2
# [2] = Drug repurposing screens with cells derived from glioblastoma tumor samples (AID 1345199); conditions: GBM patient neurospheres viability, ATP luminescence, 48 h; also: nearly all actives have a fitted effect of over 40% in size
# Summary of the method: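 Primary testing used CD133+ neurospheres from four GBM patients, seven concentrations, 48 h exposure and ATP-based viability; confirmation added three slower-growing patient lines.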
# [3] = at 45.9 µM (top of the series), tumour line B
# [4] = at 45.9 µM (top of the series), tumour line D
# [5] = at 46.1 µM (top of the series), tumour line C
# [6] = at 46 µM (top of the series), tumour line A
# % is scaled to controls: 0 for no effect and ±100 for the full control effect.
smiles,measurement,setting,value
COCCOc1ccc2c(c1)ncn2-c1ccc2cccc(N3CCC(N)CC3)c2n1,Potency,UISO,26.4 µM (active)
same,Potency,WaGa,20.9 µM (active)
same,Potency,Es-2,28.2 µM (active)
same,Potency,JEG-3,17.8 µM (active)
same,Potency,PA-1,7.94 µM (active)
CCc1c2c(nc3ccc(O)cc13)-c1cc3c(c(=O)n1C2)COC(=O)[C@]3(O)CC,Potency,UISO,0.0209 µM (active)
same,Potency,WaGa,0.0047 µM (active)
same,Potency,CAOV3,0.251 µM (active)
same,Potency,CASKI,0.126 µM (active)
same,Potency,Hek293T,0.891 µM (active)
same,Potency,JEG-3,8.91 µM (active)
same,Potency,OV90,1.78 µM (active)
same,Potency,Tov-21-G,3.16 µM (active)
same,Potency,[1]; HiBiT,1.4 µM (active)
same,"activity change, negative = inhibition",[1]; Viability,-11.1%
CC(O)C1C(=O)N2C(C(=O)O)=C(SC3CNC(C(=O)N(C)C)C3)C(C)C12 (stereo not drawn),Potency,UISO,inactive
same,Potency,C33A,inactive
same,Potency,CAOV3,inactive
same,Potency,CASKI,inactive
same,Potency,Es-2,inactive
same,Potency,HeLa,inactive
same,Potency,Hek293T,inactive
same,Potency,JEG-3,inactive
same,Potency,OV90,inactive
same,Potency,PA-1,inactive
same,Potency,SKOV3,inactive
same,Potency,Tov-21-G,inactive
same,Potency,Tov112D,inactive
O=c1[nH]nc(Sc2ncc([N+](=O)[O-])s2)n1-c1ccc2c(c1)OCCO2,Potency,UISO,7.43 µM (active)
same,Potency,WaGa,5.26 µM (active)
same,Potency,[1]; HiBiT,14 µM (active)
COc1cc(C(C)C)c2c(c1)S(=O)(=O)N(COc1cc(=O)n3cccc(OCCN4CCCCC4)c3n1)C2=O,Potency,UISO,inactive
same,Potency,WaGa,inactive
same,"activity change, negative = inhibition",[1]; Viability,-20.7%
CCN1CCN(Cc2ccc(-c3cc4c(N[C@H](C)c5ccccc5)ncnc4[nH]3)cc2)CC1,Potency,UISO,0.118 µM (active)
same,Potency,WaGa,0.0209 µM (active)
same,Potency,[1]; HiBiT,19.8 µM (active)
C=CCn1c(=O)c2cnc(Nc3ccc(N4CCN(C)CC4)cc3)nc2n1-c1cccc(C(C)(C)O)n1,Potency,UISO,3.72 µM (active)
same,Potency,C33A,1.41 µM (active)
same,Potency,CAOV3,3.55 µM (active)
same,Potency,CASKI,3.16 µM (active)
same,Potency,Es-2,1.26 µM (active)
same,Potency,HeLa,0.708 µM (active)
same,Potency,Hek293T,0.631 µM (active)
same,Potency,JEG-3,3.55 µM (active)
same,Potency,PA-1,1.58 µM (active)
same,Potency,SKOV3,0.447 µM (active)
same,Potency,Tov-21-G,0.631 µM (active)
same,Potency,Tov112D,2 µM (active)
CN1c2cc(O)c(N=NC(N)=O)cc2CC1S(=O)(=O)O (stereo not drawn),Potency,UISO,inactive
same,Potency,WaGa,inactive
same,"activity, negative = cell killing",[2]; [3],-14.6%
same,"activity, negative = cell killing",[2]; [4],7.92%
same,"activity, negative = cell killing",[2]; [5],-16.8%
CC(C)c1ccc(Cn2ccc3c4c(N)nc(NC5CC5)nc4ccc32)cc1,Potency,UISO,14.8 µM (active)
same,Potency,WaGa,9.35 µM (active)
same,Potency,[1]; HiBiT,17.6 µM (active)
same,Potency,[1]; Viability,27.9 µM (active)
CC(C)(C)c1cc(C(C)(C)C)c(NC(=O)c2c[nH]c3ccccc3c2=O)cc1O,Potency,UISO,inactive
same,Potency,WaGa,inactive
same,"activity change, negative = inhibition",[1]; HiBiT,-18%
same,"activity change, negative = inhibition",[1]; Viability,-12%
C[C@H]1C[C@@H]2[C@@H]([C@@H](O)C[C@@]3(C)[C@H]2CC[C@]3(O)C(=O)CO)[C@@]2(C)C=CC(=O)C=C12,Potency,UISO,inactive
same,Potency,WaGa,inactive
same,"activity, negative = cell killing","[2]; at 20 µM (top of the series), tumour line C",-10.7%
same,"activity, negative = cell killing","[2]; at 21.2 µM (top of the series), tumour line B",-18.9%
same,"activity, negative = cell killing","[2]; at 21.2 µM (top of the series), tumour line D",-26.6%
same,"activity, negative = cell killing","[2]; at 21.3 µM (top of the series), tumour line A",-9.28%
Cc1cc(Nc2cc(NC(=O)c3c(Cl)cccc3Cl)ccn2)nc(N)n1,Potency,UISO,1.18 µM (active)
same,Potency,WaGa,2.35 µM (active)
same,Potency,[1]; HiBiT,2.79 µM (active)
same,"activity change, negative = inhibition",[1]; Viability,21.4%
COCCn1c2c([n+](Cc3cnccn3)c1C)C(=O)c1ccccc1C2=O,Potency,UISO,0.0187 µM (active)
same,Potency,WaGa,0.0132 µM (active)
same,Potency,[1]; HiBiT,1.98 µM (active)
same,Potency,[1]; Viability,2.49 µM (active)
C[C@@]12O[C@@H](C[C@]1(O)CO)n1c3ccccc3c3c4c(c5c6ccccc6n2c5c31)CNC4=O,Potency,UISO,1.66 µM (active)
same,Potency,WaGa,0.833 µM (active)
same,Potency,[1]; HiBiT,0.701 µM (active)
same,"activity change, negative = inhibition",[1]; Viability,-0.759%
c1ccc2c(CCNc3ccc(Nc4ccncc4)cc3)c[nH]c2c1,Potency,UISO,13.2 µM (active)
same,Potency,WaGa,7.43 µM (active)
same,Potency,HeLa,inactive
same,Potency,JEG-3,inactive
same,Potency,PA-1,10 µM (active)
same,Potency,Tov-21-G,inactive
same,"activity change, negative = inhibition",[1]; HiBiT,19.8%
same,"activity change, negative = inhibition",[1]; Viability,-28.3%
CCn1nnc2c(N3CCOCC3)nc(-c3ccc(NC(=O)Nc4ccc(C(=O)N5CCN(C)CC5)cc4)cc3)nc21,Potency,UISO,0.0332 µM (active)
same,Potency,C33A,inactive
same,Potency,CAOV3,0.316 µM (active)
same,Potency,CASKI,0.251 µM (active)
same,Potency,Es-2,1.12 µM (active)
same,Potency,Hek293T,0.631 µM (active)
same,Potency,PA-1,0.398 µM (active)
same,Potency,SKOV3,0.316 µM (active)
same,Potency,Tov-21-G,0.224 µM (active)
same,Potency,[1]; Viability,0.991 µM (active)
Nc1nc(NCCNc2ncc(-n3ccnc3)c(-c3ccc(Cl)cc3Cl)n2)ccc1[N+](=O)[O-],Potency,UISO,inactive
same,Potency,WaGa,inactive
same,Potency,CASKI,inactive
same,Potency,Es-2,inactive
same,Potency,Hek293T,inactive
same,Potency,OV90,inactive
same,Potency,PA-1,inactive
same,Potency,SKOV3,inactive
same,Potency,Tov-21-G,inactive
same,Potency,Tov112D,inactive
same,Potency,[1]; HiBiT,15.7 µM (active)
same,"activity change, negative = inhibition",[1]; Viability,-15.1%
CC(C)C[C@H](NC(=O)CNC(=O)c1cc(Cl)ccc1Cl)B(O)O,Potency,UISO,0.59 µM (active)
same,Potency,WaGa,0.296 µM (active)
same,Potency,[1]; HiBiT,0.557 µM (active)
CC=CC1=C(C(=O)O)N2C(=O)[C@H](NC(=O)[C@H](N)c3ccc(O)cc3)[C@@H]2SC1,Potency,UISO,inactive
same,Potency,WaGa,inactive
same,"activity, negative = cell killing",[2]; [3],-15%
same,"activity, negative = cell killing",[2]; [4],-0.836%
same,"activity, negative = cell killing",[2]; [6],-26.1%
same,"activity, negative = cell killing",[2]; [5],-17.4%
C[C@]1(CO)CN(c2cc(C(=O)Nc3ccc4c(c3)-c3c(c(C(N)=O)nn3-c3ccc(F)cc3)CC4)c(Cl)cn2)C[C@@]1(C)CO,Potency,UISO,9.35 µM (active)
same,Potency,WaGa,18.7 µM (active)
same,Potency,HeLa,inactive
same,Potency,Hek293T,inactive
same,Potency,JEG-3,inactive
same,Potency,OV90,inactive
same,Potency,PA-1,11.2 µM (active)
CC1(C)O[C@@H]2C[C@@H]3[C@H]4C[C@@H](F)C5=CC(=O)C=C[C@]5(C)[C@@]4(F)[C@@H](O)C[C@]3(C)[C@]2(C(=O)CO)O1,Potency,UISO,inactive
same,Potency,WaGa,inactive
same,"activity, negative = cell killing",[2]; [3],-7.89%
same,"activity, negative = cell killing",[2]; [4],-1.99%
same,"activity, negative = cell killing",[2]; [6],-7.12%
same,"activity, negative = cell killing",[2]; [5],2.95%
C=CC(=O)Nc1cc2c(Nc3ccc(F)c(Cl)c3)ncnc2cc1C#CC(C)(C)N1CCN(C)CC1,Potency,UISO,7.43 µM (active)
same,Potency,WaGa,5.26 µM (active)
same,Potency,[1]; Viability,22.2 µM (active)
COc1cc2c(Oc3ccc4[nH]c(C)cc4c3F)ncnc2cc1OCCCN1CCCC1,Potency,UISO,inactive
same,Potency,WaGa,inactive
same,Potency,Es-2,inactive
same,Potency,HeLa,inactive
same,Potency,Hek293T,inactive
same,Potency,PA-1,inactive
same,Potency,Tov112D,12.6 µM (active)
same,Potency,[1]; HiBiT,19.8 µM (active)
same,Potency,[1]; Viability,19.8 µM (active)
CC(C)c1nn(-c2c(Cl)cccc2Cl)c2nc(Cc3ccc(OCCO)cc3)[nH]c(=O)c12,Potency,UISO,0.105 µM (active)
same,Potency,C33A,0.282 µM (active)
same,Potency,CAOV3,0.158 µM (active)
same,Potency,CASKI,0.501 µM (active)
same,Potency,PA-1,0.251 µM (active)
same,Potency,SKOV3,1.41 µM (active)
same,Potency,Tov112D,0.282 µM (active)
same,Potency,[1]; HiBiT,0.0352 µM (active)
same,"activity change, negative = inhibition",[1]; Viability,27.7%
